# Screening data (PubChem)
# Sampled rows, rich in hits. Any-hit rate of the full collection: about 3.7%.
# Wnt act – activators of Wnt/beta-catenin signaling. Wnt/beta-catenin reporter cell assay, activator, plate reader. activation, % at 9.35 µM. hit rate 1.2% among 300,000; in the data active = activation above about 30%, passing the limit was not always enough; inconclusive = no clear call, values can overlap the other calls;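 note: 0% = neutral control wells and 100% = positive control wells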
# rRNA inh HTS – inhibitors of bacterial rRNA selective over humanized ribosomes. hit rate 1.6% among 350,000. GFP signal change (wild-type ribosome), % (concentration not given with the values). E. coli WT GFP vs humanized-ribosome RFP mutants, fluorescence, 24 h; stronger effect = lower value; DMSO median 0, no signal -100;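 active = significant combined selectivity score with lowered wild-type GFP, culture density cut under 30%, mutant RFP and density less affected; inactive = any of these conditions unmet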
# AF4-AF9 inh – inhibitors of human MLL-AF4/AF9 interaction; P42568; hit rate 0.47% among 350,000; AID 651704; AlphaScreen, biotin-AF4 peptide binding to FLAG-AF9; inhibition, % at 10 µM;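 active = every replicate reaching a set inhibition limit, whatever the replicate mean, cut at about 25% in these data; inconclusive = mean inhibition reaches that limit but some replicates miss it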;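 note: 0% = plate neutral control median and 100% = total signal loss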
# esBAF inh – inhibitors of esBAF chromatin remodeling in mouse ES cells; Bmi1-luciferase knock-in reporter, 24 h; 100% = twice the neutral-well signal; reporter increase, % at 12.5 µM; hit rate 2% among 350,000; in the data active = activation above about 40%; inconclusive = no clear call, values can overlap the other calls;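 note: 0% = median of the plate's neutral control wells and 100% = double that signal; a rise in the Bmi1 reporter signal indicates esBAF inhibition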
# MITF TRPM1 HTS – MITF TRPM1 promoter activation in melanoma cells; SK-MEL-5 TRPM1-promoter luciferase, 24 h; % of positive control, neutral wells = 0; activation, % at 12.5 µM; hit rate 0.75% among 300,000; AID 588334;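 active = mean activation of at least 80% with every replicate also reaching 80%; inconclusive = mean reaches 80% but some replicate falls short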;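 note: 0% = neutral control wells and 100% = parthenolide positive control wells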
# The depositor's hits bear a star; ? = inconclusive; . = not tested or not shown; ! = repeats disagree.
SMILES,Wnt act,rRNA inh HTS,AF4-AF9 inh,esBAF inh,MITF TRPM1 HTS
C[C@@H]1CN([C@@H](C)CO)C(=O)c2cc(C#CC3CCCCC3)cnc2O[C@@H]1CN(C)S(=O)(=O)c1cccc(F)c1,.,1.3,0.2,0.0,.
COc1ccc(/C(C)=N/Nc2nccnc2Cl)cc1,28.6,1.8,0.6,46.5*,65.3
Cc1nc(C2COc3ccccc3O2)sc1C(=O)O (stereo not drawn),12.3,-0.6,-3.1,45.0*,37.4
N#CCCCCn1ccc(NC(=O)c2ccc(Cl)cc2O)n1,1.6,-30.4*,.,.,5.0
O=C(NC1CC1)C1CCN(C(=O)c2ccc(Cl)cc2Cl)CC1,-0.5,2.1,-1.9,-4.6,-16.9
Cc1cc(C)cc(N=Cc2c(O)c3ccccc3oc2=O)c1,-1.3,16.1,0.5,.,-11.8
CC(C)c1ccc(-c2nn(-c3ccccc3)cc2C2C(C#N)=C(N)OC3=C2C(=O)CC(C)(C)C3)cc1 (stereo not drawn),6.1,.,.,51.7*,.
O=C(COc1ccccc1Cl)Nc1ccccc1C(=O)Nc1cccc(C(=O)O)c1,1.7,-29.4*,0.0,27.3,5.7
CCCNC(=O)[C@@H]1[C@@H](CO)[C@@H]2Cn3c(ccc(-c4ccc(F)cc4)c3=O)[C@H]1N2CCC,.,0.6,-10.4,-0.4,.
Cc1ccccc1NC(=O)Cn1cnc2c(oc3nc4c(cc32)CCCC4)c1=O,-0.5,-2.4,-3.6,2.4,6.7
COCCCNC(=S)NNC(=O)c1csc(C)n1,41.0*,.,5.0,-4.8,-12.0
NNc1nc2c(-c3ccc(Cl)cc3)nnn2c2ccccc12,0.0,-21.8,-3.5,.,43.2
O=C(C[C@@H]1CC[C@H](NC(=O)c2ccc(F)cc2)[C@H](CO)O1)NCc1ccncn1,.,-0.5,1.2,-4.0,.
O=C1C=CC(=O)N1c1ccc(-c2nc3ccccc3o2)cc1,.,.,.,17.3,.
CC1CCCCN1C(=O)c1cc(-c2ccc3c(c2)OCO3)on1 (stereo not drawn),35.7*,-1.5,-3.5,30.7,139.4*
CC(C)n1ncc2c(C(=O)Nc3ccc(S(C)(=O)=O)cc3)cc(C3CC3)nc21,-0.8,.,0.6,1.4,1.2
CN1C(=O)c2cc(NC(=O)Nc3ccccc3Cl)ccc2OC[C@@H]2O[C@H](CC(=O)NCCCN3CCOCC3)CC[C@H]21,.,2.0,.,2.2,.
Cc1cc(N2CCCCC2)nc(SCC(=O)c2ccccc2)n1,?,.,.,52.6*,.
Cc1cc(C(=O)CSc2nnnn2C)c(C)n1-c1cccc(F)c1,.,.,.,16.6,98.1*
Cc1ccc(-n2ncc3c(NCc4cccnc4)ncnc32)c(C)c1,-4.7,.,.,.,-15.2
CCOC(=O)C1=C(Nc2ccc(OC)cc2)OCC1=O,36.3*,16.8,-7.2,.,.
CO[C@@H]1CN(C)C(=O)c2ccc(NC(C)=O)cc2OC[C@H](C)N(CCc2ccccc2)C[C@@H]1C,.,0.7,0.4,-3.9,.
CCN(CC)S(=O)(=O)c1ccc(N2CCCC2)c(NC(=O)Cc2ccccc2)c1,-2.4,-2.6,12.7,-0.7,-18.7
CCN(CC)CCn1c2ccccc2c2nc3ccccc3nc21,3.1,-28.7,4.3,78.1*,.
CCOc1ccccc1N1CC(C(=O)Nc2ccc(S(=O)(=O)N3CCCCC3)cc2)CC1=O (stereo not drawn),-0.7,4.5,-0.7,-3.2,-8.9
SMILES,Wnt act,rRNA inh HTS,AF4-AF9 inh,esBAF inh,MITF TRPM1 HTS
O=C(/C=C\Nc1ccc2c(c1)OCO2)c1ccc2c(c1)OCO2,33.9*,6.5,0.1,.,13.3
O=C(NCc1csc(-c2cccs2)n1)c1cccc(Cl)c1,1.5,-18.4,5.5,2.9,.
CCc1c(C)nc(Nc2nc(C)c3ccc(OC)cc3n2)[nH]c1=O,5.7,17.1,-51.4,23.2,53.2
Cn1cnc2cc(NC(=O)c3cccs3)ccc21,13.2,10.9,-1.5,.,93.2*
O=C(/C=C/c1ccccc1Cl)N1CCOCC1,2.3,2.0,1.7,37.5,.
COc1ccc(OC)c(Cc2nnc(CCC(=O)N3CCCCC3c3nccs3)o2)c1 (stereo not drawn),40.0*,-2.3,12.5,47.6*,56.6
C[C@H](CO)N1C[C@H](C)[C@H](CN(C)C(=O)NC2CCCCC2)OCCCC[C@H](C)Oc2ccc(NC(=O)c3ccncc3)cc2C1=O,.,0.3,-2.0,4.9,.
O=C(N/N=C/c1ccco1)c1[nH]ncc1Br,15.6,10.0,-0.9,13.3,0.2
CCc1ccc(/C=C2/SC(=S)N(CCC(=O)NCCCN3CCOCC3)C2=O)cc1,7.7,-1.7,11.6,-1.0,28.8
CCOC(=O)C1(Cc2cccc(OC)c2)CCCN(C(=O)c2ccccc2C)C1 (stereo not drawn),35.4*,-6.4,-5.9,.,72.4
COC(=O)C1=C(C)N(Cc2ccc(C(F)(F)F)cc2)C(=NCc2ccccc2)NC1c1ccc(Cl)cc1 (stereo not drawn),-28.0,-41.7*,-0.6,.,.
